Results reported in PubChem BioAssay (NCI).
About 83,000 compounds went through this panel and 20% of them were active in at least one assay; those are over-represented in the sample as a whole.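 Testing used 96-well plates and a 48-hour single-concentration exposure. Example: -40 means 40% of the starting cells died.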 Activity calls are given as the source filed them. Rule for the calls: active = growth percent below 10; inactive = the rest.

What follows are compounds tested on HL-60(TB) leukemia (assay: NCI-60 one-dose screen, 48 h (100 = growth as untreated, 0 = no growth, -100 = all killed)). Conditions: 10 µM unless noted.
`O=C(O)C(O)C(O)C(=O)O.[NH-]C1CCCCC1[NH-].[Pt+2]` (centres undefined) was tested, and the growth was 104% (inactive). For `CCOC(=O)CNC`, the growth was 97.3% (inactive). For `CCOC(=O)c1ccc(N(C=O)CCC(=O)CCl)cc1`, the growth was -28.6% (active). `C(=C\c1c[nH]c2ccccc12)/c1ccc2ccccc2n1` was tested, and the growth was 2.85% (active). In the case of `CC(=O)Oc1ccccc1C(=O)N=C1[Se]CCN1C(=O)c1ccccc1OC(C)=O`, the growth is reported as -34.4% (active). For `C=C1CC[C@@H]2[C@](C)(COC(C)=O)[C@H](OC(C)=O)CC[C@@]2(C)[C@@H]1CC(Nc1ccc(S(=O)(=O)Nc2nc(C)cc(C)n2)cc1)C1=CCOC1=O` (some centres undefined), the growth was 21.7% (inactive). `COc1cc2c(Nc3ccc(NC(=O)Nc4ccc(Cl)c(C(F)(F)F)c4)c(Cl)c3)ncnc2cc1OCCCN1CCN(C)CC1` was tested, and the growth was -56.4% (active). `CCCCCCCC/C=C/CCCCCCCC1=NCC[N+]1(CCO)CCO` was tested, and the growth was 31.7% (inactive). For `COc1ccc2c(c1)C(=O)/C(=C/c1cccc(OCC(=O)c3ccc([N+](=O)[O-])cc3)c1)CO2`, the growth was -46.6% (active). `CCN(CC)C(=O)CCCCCn1c2ccccc2c2c3c(c4c5ccccc5[nH]c4c21)C(=O)N(O)C3=O` was tested, and the growth was 21.8% (inactive). `COc1cccc(NC(=O)c2sc3nc4c(cc3c2N)CN(Cc2ccccc2)CC4)c1` was tested, and the growth was 50.1% (inactive). For `CCN(CC)c1ccc2cc(NC(=O)OCCNC(=O)CCNC(=O)[C@H](CC(C)C)NC(=O)C(C)(C)NC(=O)C(C)(C)NC(=O)[C@H](CC(C)C)NC(=O)CCNC(=O)C(C)(C)NC(=O)[C@H](CC(C)C)NC(=O)CCNC(=O)[C@@](C)(CC)NC(=O)[C@H](C)NC(=O)CCNC(=O)C(C)(C)NC(=O)[C@H](C)NC(=O)[C@@H]3CCCN3C(=O)[C@@](C)(CC)NC(=O)[C@H](Cc3ccccc3)NC(=O)C3CCCN3C(=O)C(C)(C)NC(=O)C3CCCN3C(=O)C(C)(C)NC(C)=O)c(=O)oc2c1` (some centres undefined), the growth was -67.7% (active). For `Cc1ccc(NC(=O)Nc2c(Cl)cccc2Cl)cn1`, the growth was 71.3% (inactive). In the case of `O=[N+]([O-])c1cc(Br)c2cccc3c2c1CC3`, the growth is reported as 94.4% (inactive). `Cn1c(NCCc2ccc(O)c(O)c2)nc2c1c(=O)n(Cc1ccc(Cl)c(Cl)c1)c(=O)n2C` was tested, and the growth was 14.8% (inactive). In the case of `NNc1nc(-c2cccnc2)nc2c1sc(=S)n2-c1ccccc1`, the growth is reported as 77.1% (inactive). With `CN1CCCN(CCNc2nccc(-c3c(-c4cccc(O)c4)nc4sccn34)n2)S1(=O)=O` the growth was 69.2% (inactive). `N#Cc1ccc(C(=O)CSc2nccc(Nc3ccc(C(=O)O)cc3)n2)cc1` was tested, and the growth was 99.5% (inactive). With `O=C(NCCCNS(=O)(=O)c1ccc(Cl)cc1)Nc1ccc(-n2cc(-c3ccncc3)c(-c3ccc(Cl)c(O)c3)n2)cc1` the growth was 16.3% (inactive). With `COc1ccc(C2=NN(C(C)=O)C(c3cn(Cc4ccc(Cl)cc4)c4ccccc34)C2)cc1` (centres undefined) the growth was 79.5% (inactive). With `Cc1ccc(Cc2c(C=O)nc(N)[nH]c2=O)c2ccccc12` the growth was 36.1% (inactive). In the case of `Cn1c2ccccc2c2ssc(=S)c21`, the growth is reported as 43.5% (inactive). `COC1OC(C(O)C(O)CO)C(O)C(O)C1O` (centres undefined) was tested, and the growth was 108% (inactive). For `O=S(=O)(O)c1ccc(O)c2ccccc12`, the growth was 86% (inactive). In the case of `COc1cccc(-c2nn(-c3ccccc3)cc2-c2ccnc(NCCCNC(=O)c3ccccc3)c2)c1`, the growth is reported as 23.8% (inactive). In the case of `O=C(/C=C/c1cccc(Cl)c1)c1ccc(O)c(CN2CCN(c3cc4c(cc3F)c(=O)c(C(=O)O)cn4C3CC3)CC2)c1`, the growth is reported as 27.3% (inactive). With `COc1cc(CNS(=O)(=O)c2ccc(C)cc2)ccc1OCc1cn(-c2ccc(Br)cc2)nn1` the growth was 106% (inactive). With `CCC(CCCN(CC)CCc1ccccc1)OC(=O)c1cc(OC)c(OC)c(OC)c1` (centres undefined) the growth was 95% (inactive). In the case of `OC(Cc1cc(CC(O)(C(F)(F)F)C(F)(F)F)nc(CC(O)(C(F)(F)F)C(F)(F)F)c1)(C(F)(F)F)C(F)(F)F`, the growth is reported as -24.5% (active). For `CSc1nc2ccccc2cc1/C=C1/C=C(c2ccccc2)NC1=O`, the growth was 85.7% (inactive). For `COc1ccc(/C=C/c2nc(NCCCN(C)C)c3ccccc3n2)cc1`, the growth was 88.3% (inactive). `CC1Cc2c(Cl)ncnc2N(C)c2ccc(O)cc21` (centres undefined) was tested, and the growth was 91.4% (inactive). With `O=C(CN1CCN(c2cc3c(cc2F)c(=O)c(C(=O)O)cn3C2CC2)CC1)Nc1ccc(C(=O)/C=C/c2ccc(Cl)cc2)cc1` the growth was 134% (inactive). For `COc1ccc(C2=NN(c3ccc(S(N)(=O)=O)cc3)C(c3ccc(Cl)cc3)C2)c(O)c1` (centres undefined), the growth was 29.9% (inactive).
